These results are taken from PubChem BioAssay (NCATS).

Structures are written as SMILES.

A short description of the first test: qHTS profiling of the MIPE4 collection as inhibitors of Plasmodium falciparum (3D7) proliferation (AID 743344).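 Also: scaled between DMSO vehicle wells and 0.29 µM artemisinin as full inhibition.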 The conditions noted are these: P. falciparum 3D7 in erythrocytes, SYBR Green DNA fluorescence, 72 h; at 28.5 µM unless noted. The essentials:
(§1)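 Erythrocytes infected with P. falciparum (0.3% parasitemia, 2.5% hematocrit) incubated with compounds 72 h at 37 C, 5% CO2. Lysis with saponin/Triton buffer containing SYBR Green I, overnight at room temperature in the dark; DNA fluorescence (485/535 nm) normalised to 0.29 uM artemisinin and DMSO.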
The compound `O=C(NCCCNc1nc(Nc2cccc(NC(=O)N3CCCC3)c2)ncc1I)c1cccs1` registered a parasite growth, % of DMSO control of 6.21%.
As for `CCOc1ccccc1OCCNC(C)Cc1ccc(OC)c(S(N)(=O)=O)c1` (stereo not given), the parasite growth, % of DMSO control amounted to 65.8%.
Compound `NC(=O)c1c(OCc2c(F)cc(Br)cc2F)nsc1NC(=O)NCCCCN1CCCC1` came in with a parasite growth, % of DMSO control of 47.5%.
Same read-out and setting: as for `CCCCc1nc2cc(C=CC(=O)NO)ccc2n1CCN(CC)CC`, the figure is 4.71%.
On to `CC(C)(O)c1cc2nc(-c3cnc(N)nc3)nc(N3CCOCC3)c2s1`, for which the parasite growth, % of DMSO control was 10.6%.
With `COc1cc(=C2C=c3ccccc3=N2)[nH]c1=Cc1[nH]c(C)cc1C`, the parasite growth, % of DMSO control came to 4.63%.
The compound `O=C(NC1CCNCC1)c1[nH]ncc1NC(=O)c1c(Cl)cccc1Cl` had a parasite growth, % of DMSO control of 10.8%.
The same measure, in the same setting: as for `CCOc1cc2ncc(C#N)c(Nc3ccc(F)c(Cl)c3)c2cc1NC(=O)C=CCN(C)C`, the figure is 8.27%; as for `COc1ccc(C(=O)CC2(O)C(=O)Nc3c(Cl)ccc(Cl)c32)cc1` (stereo not given), 74.3%; as for `COc1ccc(CC2c3cc(OC)c(OC)cc3CC[N+]2(C)CCC(=O)OCCCCCOC(=O)CC[N+]2(C)CCc3cc(OC)c(OC)cc3C2Cc2ccc(OC)c(OC)c2)cc1OC` (stereo not given), 57.8% [at 5.51 µM].
The same measure, in the same setting: as for `CC(C)(O)CCc1ccc(OCc2cc(-c3cccc(OC(F)F)c3)c3ncccc3c2)cc1`, the figure is 111%; as for `COc1cc(OC2CCN(C)CC2)ccc1Nc1ncc2c(n1)n(C1CCCC1)c(=O)n2C`, 9.89%.
Still for that read-out and setting: with `O=C(NCCS(=O)(=O)c1ccc(C(F)(F)F)cn1)c1ccc(Cl)cc1` the figure was 127%; with `CC[C@@]1(O)C(=O)OCc2c1cc1n(c2=O)Cc2cc3cc(O)ccc3nc2-1`, 13.5%.
`COc1cccc(Nc2c(C(N)=O)cnc3c(C)cc(S(=O)(=O)c4cccc(C(=O)N(C)C)c4)cc23)c1`: the parasite growth, % of DMSO control amounted to 37.9% [at 9.64 µM].
On the same count and under the same terms, as for `CC(C)c1cc(-c2n[nH]c(=O)n2-c2ccc3c(ccn3C)c2)c(O)cc1O`, the figure is 5.55%.
On to `Cc1cc(CN2CCN(c3c(Br)cnc4nc(-c5ccc(N6CCN(C)CC6)cc5)[nH]c34)CC2)no1`, for which the parasite growth, % of DMSO control came to 15.7%.
Same read-out and setting: as for `c1ccc2c(CCNc3ccc(Nc4ccncc4)cc3)c[nH]c2c1`, the figure is 11.1%; as for `CN1CCN(Cc2ccc(NC(=O)Nc3ccc(Oc4cc(NC(=O)C5CC5)ncn4)cc3)cc2C(F)(F)F)CC1`, 6%.
On the same count and under the same terms, with `CCN(CC)CCCCNc1ncc2cc(-c3cc(OC)cc(OC)c3)c(NC(=O)NC(C)(C)C)nc2n1` the figure was 5.7%; with `C[C@@H]1COC(Nc2ccc3ncnc(Nc4ccc(OCc5nccs5)c(Cl)c4)c3c2)=N1`, 6%.
As for `CC(=O)Nc1sc2c(c1-c1nc3ccccc3s1)CNC2`, the parasite growth, % of DMSO control stood at 20.4%.
Still for that read-out and setting: with `C=CCn1c(=O)c2cnc(Nc3ccc(N4CCN(C)CC4)cc3)nc2n1-c1cccc(C(C)(C)O)n1` the figure was 13.4%; with `CC[C@H]1CN2CCc3cc(OC)c(OC)cc3[C@H]2C[C@@H]1C[C@@H]1NCCc2cc(OC)c(OC)cc21`, 4.96%; with `C1=CCOCc2cc(ccc2OCCN2CCCC2)Nc2nccc(n2)-c2cccc(c2)OCC1`, 5.07%.
Still for that read-out and setting: with `Clc1cccc(-c2nnnn2Cc2cccnc2)c1Cl` the figure was 72.2%.
On the same count and under the same terms, as for `Cc1ccc(C(N)=O)cc1Nc1nccc(-c2cn(C(C)C)c3cnccc23)n1`, the figure is 5.53%; as for `C1Cc2[nH]nc(-c3nn[nH]n3)c2C1`, 96.6%.
In turn, `Cc1cc(Nc2cc(N3CCN(C)CC3)nc(C=Cc3ccccc3)n2)n[nH]1` returned a parasite growth, % of DMSO control of 5.15% [at 57.5 µM].
On the same count and under the same terms, as for `CC(=O)Nc1nc(C)c(-c2ccc(Cl)c(S(=O)(=O)NCCO)c2)s1`, the figure is 4.79%; as for `O=C(C=Cc1cccnc1)NCCCCC1CCN(C(=O)c2ccccc2)CC1`, 50.2%.
Same read-out and setting: as for `O=C(Nc1cn[nH]c1-c1nc2ccc(CN3CCOCC3)cc2[nH]1)NC1CC1`, the figure is 5.31%; as for `Cc1nc2ccc(CN(C)c3ccc(C(=O)N[C@@H](CCC(=O)O)C(=O)O)s3)cc2c(=O)[nH]1`, 211%; as for `O=C(Nc1ncc(-c2cc(C(F)F)nn2-c2c(Cl)cccc2Cl)s1)C1CC1`, 10.3%.
In turn, `Cc1ccc2nc(NC(=O)CSc3nc4c(c(=O)n3-c3ccccc3)SCC4)sc2c1` came in with a parasite growth, % of DMSO control of 29.9%.

The next test in a line: qHTS profiling of the MIPE4 collection as inhibitors of Plasmodium falciparum (DD2) proliferation (AID 743345). The conditions noted are these: P. falciparum Dd2 in erythrocytes, SYBR Green DNA, 72 h; at 28.5 µM unless noted. The essentials: as §1
Turning to `O=C(NCCCNc1nc(Nc2cccc(NC(=O)N3CCCC3)c2)ncc1I)c1cccs1`, the parasite growth remaining, % of DMSO control (lower = more inhibition) was 12.5%.
Same read-out and setting: as for `CCOc1ccccc1OCCNC(C)Cc1ccc(OC)c(S(N)(=O)=O)c1` (stereo not given), the figure is 84.6%.
Still for that read-out and setting: as for `NC(=O)c1c(OCc2c(F)cc(Br)cc2F)nsc1NC(=O)NCCCCN1CCCC1`, the figure is 74.6%; as for `CCCCc1nc2cc(C=CC(=O)NO)ccc2n1CCN(CC)CC`, 7.36%.
Same read-out and setting: with `CC(C)(O)c1cc2nc(-c3cnc(N)nc3)nc(N3CCOCC3)c2s1` the figure was 10.4%; with `COc1cc(=C2C=c3ccccc3=N2)[nH]c1=Cc1[nH]c(C)cc1C`, 7.38%.
With `O=C(NC1CCNCC1)c1[nH]ncc1NC(=O)c1c(Cl)cccc1Cl`, the parasite growth remaining, % of DMSO control (lower = more inhibition) is 11.4%.
On the same count and under the same terms, with `CCOc1cc2ncc(C#N)c(Nc3ccc(F)c(Cl)c3)c2cc1NC(=O)C=CCN(C)C` the figure was 7.41%; with `COc1ccc(C(=O)CC2(O)C(=O)Nc3c(Cl)ccc(Cl)c32)cc1` (stereo not given), 85.7%; with `COc1ccc(CC2c3cc(OC)c(OC)cc3CC[N+]2(C)CCC(=O)OCCCCCOC(=O)CC[N+]2(C)CCc3cc(OC)c(OC)cc3C2Cc2ccc(OC)c(OC)c2)cc1OC` (stereo not given), 93.6% [at 5.51 µM].
Same read-out and setting: as for `CC(C)(O)CCc1ccc(OCc2cc(-c3cccc(OC(F)F)c3)c3ncccc3c2)cc1`, the figure is 93%.
On the same count and under the same terms, with `COc1cc(OC2CCN(C)CC2)ccc1Nc1ncc2c(n1)n(C1CCCC1)c(=O)n2C` the figure was 9.37%; with `O=C(NCCS(=O)(=O)c1ccc(C(F)(F)F)cn1)c1ccc(Cl)cc1`, 103%; with `CC[C@@]1(O)C(=O)OCc2c1cc1n(c2=O)Cc2cc3cc(O)ccc3nc2-1`, 12.6%.
Turning to `COc1cccc(Nc2c(C(N)=O)cnc3c(C)cc(S(=O)(=O)c4cccc(C(=O)N(C)C)c4)cc23)c1`, the parasite growth remaining, % of DMSO control (lower = more inhibition) is 90.5% [at 9.64 µM].
Still for that read-out and setting: with `CC(C)c1cc(-c2n[nH]c(=O)n2-c2ccc3c(ccn3C)c2)c(O)cc1O` the figure was 8.22%; with `Cc1cc(CN2CCN(c3c(Br)cnc4nc(-c5ccc(N6CCN(C)CC6)cc5)[nH]c34)CC2)no1`, 6.44%.
Same read-out and setting: as for `c1ccc2c(CCNc3ccc(Nc4ccncc4)cc3)c[nH]c2c1`, the figure is 10.6%; as for `CN1CCN(Cc2ccc(NC(=O)Nc3ccc(Oc4cc(NC(=O)C5CC5)ncn4)cc3)cc2C(F)(F)F)CC1`, 6.55%; as for `CCN(CC)CCCCNc1ncc2cc(-c3cc(OC)cc(OC)c3)c(NC(=O)NC(C)(C)C)nc2n1`, 9.87%.
The same measure, in the same setting: as for `C[C@@H]1COC(Nc2ccc3ncnc(Nc4ccc(OCc5nccs5)c(Cl)c4)c3c2)=N1`, the figure is 11.5%; as for `CC(=O)Nc1sc2c(c1-c1nc3ccccc3s1)CNC2`, 15.4%; as for `C=CCn1c(=O)c2cnc(Nc3ccc(N4CCN(C)CC4)cc3)nc2n1-c1cccc(C(C)(C)O)n1`, 13.2%.
With `CC[C@H]1CN2CCc3cc(OC)c(OC)cc3[C@H]2C[C@@H]1C[C@@H]1NCCc2cc(OC)c(OC)cc21`, the parasite growth remaining, % of DMSO control (lower = more inhibition) was determined as 6.45%.
On the same count and under the same terms, with `C1=CCOCc2cc(ccc2OCCN2CCCC2)Nc2nccc(n2)-c2cccc(c2)OCC1` the figure was 5.48%; with `Clc1cccc(-c2nnnn2Cc2cccnc2)c1Cl`, 95.6%.
Still for that read-out and setting: with `Cc1ccc(C(N)=O)cc1Nc1nccc(-c2cn(C(C)C)c3cnccc23)n1` the figure was 6.53%; with `C1Cc2[nH]nc(-c3nn[nH]n3)c2C1`, 93.2%.
On the same count and under the same terms, with `Cc1cc(Nc2cc(N3CCN(C)CC3)nc(C=Cc3ccccc3)n2)n[nH]1` the figure was 6.9% [at 57.5 µM].
As to `CC(=O)Nc1nc(C)c(-c2ccc(Cl)c(S(=O)(=O)NCCO)c2)s1`, the parasite growth remaining, % of DMSO control (lower = more inhibition) is 7.49%.
With `O=C(C=Cc1cccnc1)NCCCCC1CCN(C(=O)c2ccccc2)CC1`, the parasite growth remaining, % of DMSO control (lower = more inhibition) came out at 93.7%.
Consider `O=C(Nc1cn[nH]c1-c1nc2ccc(CN3CCOCC3)cc2[nH]1)NC1CC1`, for which the parasite growth remaining, % of DMSO control (lower = more inhibition) was 12.9%.
The same measure, in the same setting: with `Cc1nc2ccc(CN(C)c3ccc(C(=O)N[C@@H](CCC(=O)O)C(=O)O)s3)cc2c(=O)[nH]1` the figure was 106%.
On the same count and under the same terms, as for `O=C(Nc1ncc(-c2cc(C(F)F)nn2-c2c(Cl)cccc2Cl)s1)C1CC1`, the figure is 26.5%; as for `Cc1ccc2nc(NC(=O)CSc3nc4c(c(=O)n3-c3ccccc3)SCC4)sc2c1`, 82.9%.
